In all, about 320,000 compounds went through this assay and about 1,300 (0.41%) were called active. Another 3% or so got no clear call; they are omitted. No rule for the calls is given here. The list is a sample of the results. Entries with a potency or affinity are not part of this list.

The source of these data is PubChem BioAssay AID488890 (Southern Research Specialized Biocontainment Screening …, 2010).

This assay in a line: growth inhibition of non-replicating M. tuberculosis (AID 488890).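 Also: plate controls were DMSO cells for no effect and high antibiotic wells for full effect.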 The settings on record: Mycobacterium tuberculosis non-replicating, at 25 µM, stronger effect = higher value.
For orientation: inhibition means the relative decrease from the control value, in per cent. As to `CC1Cc2ccccc2N1C(=O)c1ccc(N2CCCCC2)c([N+](=O)[O-])c1` (stereo not given), the inhibition was 20.8%.
Next, `Cc1ccc2sc3ccc(NC(=O)c4ccccc4Cl)cc3c(=O)c2c1`: -1.36%.
Next, `Cc1ccc(C(=O)N[C@H](C(=O)NC2CCCCCCC2)C(C)C)cc1`: -6.5%; `Cc1ccc(C(=O)N[C@H](C(=O)NC2CCCCC2)C(C)C)cc1`: 15.5%.
Next, `CN(C)c1cc[n+](CC(=O)N2c3ccccc3Sc3ccccc32)cc1`: 6.94%.
On to `CC1(c2cc(C(F)(F)F)n3nc(C(=O)O)cc3n2)CC1`, for which the inhibition was -1.85%.
On to `Fc1ccc(Oc2cnc3ccccc3n2)cc1`, for which the inhibition worked out at 75.1%.
Take `CCC(=O)Nc1nc2ccccc2n1CCN(C)C`: the inhibition worked out at 28.6%.
In the case of `CCC(=O)Nc1nc2ccccc2n1CCN(CC)CC` it was 12.6%.
As to `Cc1nc2ccccc2n1Cc1ccc(Cl)cc1`, the inhibition came out at 16.2%.
In the case of `CCn1c(NCc2ccccc2Cl)nc2ccccc21` it was 26.2%.
In the case of `CCS(=O)(=O)c1nc2ccccc2n1Cc1ccccc1Cl` it was 17.3%.
In the case of `CCC(=O)Nc1nc2ccccc2n1CCN1CCOCC1` it was 2.63%; in that of `Cc1ccc(CNC(=O)c2nnn(-c3cccc(C)c3)c2N)cc1`, 27.4%; in that of `O=c1c2ccccc2nnn1COc1ccc(F)cc1Cl`, 33%.
With `N#CC(C#N)=C1NC2(CCCCC2)Cc2ccccc21`, the inhibition is -7.74%.
In the case of `CN(CC(=O)Nc1cccc(F)c1)C(=O)c1ccc(C2SCCS2)cc1`, the inhibition stood at 16%.
Next, `COc1ccc(NC(=O)c2cnc(SCC(=O)NCCc3ccccc3)n(C)c2=O)cc1`: -6.78%; `COc1ccccc1C(=O)N(CCC1CCCN1C)c1nc2ccccc2s1` (stereo not given): 12.9%; `CCCCn1c(N)c(N(CCOC)C(=O)c2sc3cc(F)ccc3c2Cl)c(=O)[nH]c1=O`: -5.03%.
Turning to `NS(=O)(=O)c1ccc(NC(=O)COC(=O)COc2ccc3ccccc3c2)cc1`, the inhibition was determined as 34.3%.
In the case of `O=C(CSc1n[nH]c(=O)n1Cc1ccco1)Nc1ccccc1` it was -4.65%; in that of `CCN1C(=O)C(CC(=O)Nc2ccc(Br)cc2)N(CCCc2ccccc2)C1=S` (stereo not given), 41.5%.
In the case of `Cc1ccc(NC(=O)O/N=C/c2ccc(F)cc2)cc1` it was 4.77%; in that of `O=C(Nc1ccccc1)ON=C1CCCC1`, 69.3%.
In the case of `O=C(COc1cc2oc(=O)c3c(c2cc1Cl)CCC3)Nc1cccnc1` it was 5.55%.
With `COc1ccc(-c2cc(C(F)(F)F)nc(N)n2)cc1`, the inhibition is 6.01%.
Next, `Cc1cc(NC(=O)CCS(=O)(=O)c2nc(-c3ccccc3)cc(C(F)(F)F)n2)no1`: 41.1%.
In the case of `COc1ccccc1-c1cc(C(F)(F)F)nc(S(=O)(=O)CCCC(=O)O)n1` it was 44.3%.
In the case of `CCOC(=O)CCSc1nc(-c2ccccc2)cc(C(F)(F)F)n1` it was 8.6%.
As for `Cc1ccc(-c2cc(C(F)F)nc(N3CCC(C)CC3)n2)cc1`, the inhibition was found to be 8.45%.
Next, `CCOC(=O)CSc1nc(-c2ccccc2)cc(C(F)(F)F)n1`: 69.6%.
Regarding `COc1ccc(-c2cc(C(F)(F)F)nc(S(=O)(=O)CCC(=O)N3CCOCC3)n2)cc1`, the inhibition was found to be 79%.
Next, `Cc1ccc(-c2cc(C(F)F)nc(N3CCOCC3)n2)cc1`: 17.6%; `O=C1OC[C@H]2CCCN2C(=O)[C@@H](CC(=O)N(CCO)Cc2ccccc2)C/C=C\C[C@H]1Cc1ccc(F)cc1`: 47.4%; `O=C1NNC(c2ccccc2)=N/C1=C\c1ccccc1`: -6.71%.
In the case of `CSc1ccccc1C(=O)NCCCOC(C)C` it was -17.5%; in that of `O=C(O)/C=C/C(=O)NCCCc1ccccc1`, 18.7%.
In the case of `CC1=C(C(=O)OCCOC(C)C)C(c2cc3c(cc2Br)OCO3)C2=C(CCCC2=O)N1` (stereo not given) it was 12.9%; in that of `COc1cc(CC(CC(=O)O)CC(C)OCc2ccccc2)cc(OC)c1` (stereo not given), 24.2%.
As to `COc1ccc(CN(C)C(=O)c2ccc3c(=O)n4c(nc3c2)CCC4)cc1`, the inhibition is -3.83%.
Next, `O=C(Nc1ccc2nc3n(c(=O)c2c1)CCCC3)c1cccc([N+](=O)[O-])c1`: -20.7%; `O=C(c1ccc2c(=O)n3c(nc2c1)CCCCC3)N1CCN(c2ccc([N+](=O)[O-])cc2)CC1`: 25.7%.
Next, `COc1ccc(COC(=O)c2ccc3c(=O)n4c(nc3c2)CCC4)cc1F`: -0.76%; `CC(OC(=O)c1ccc2c(=O)n3c(nc2c1)CCC3)C(N)=O` (stereo not given): -8.53%; `CN(Cc1cccc(F)c1)C(=O)c1ccc2c(=O)n3c(nc2c1)CCC3`: -4.16%.
Next, `O=C(COc1ccccc1Cl)NNC(=O)c1ccc2c(=O)n3c(nc2c1)CCC3`: -23%; `O=C(NNC(=O)c1ccccc1Cl)c1ccc2c(=O)n3c(nc2c1)CCC3`: 1.89%.
Take `CC1CCCCN1S(=O)(=O)c1ccc(S(=O)(=O)N2CCCC2)cc1` (stereo not given): the inhibition turned out to be 4.73%.
As to `CCOc1ccc(CCNS(=O)(=O)c2cc3c(cc2C)NC(=O)CO3)cc1OCC`, the inhibition worked out at 16.2%.
Next, `O=C(Cc1cccc2ccccc12)Nc1ccccc1Br`: 12.5%.
In the case of `CC(=O)Nc1nnc(SCC(=O)NCc2ccc3c(c2)OCO3)s1` it was -14.9%; in that of `Cc1ccc(C(=O)NCc2ccc3c(c2)OCO3)cc1Cl`, 45.9%.
With `Cc1ccc(CS(=O)(=O)CCC(=O)N2CCC3(CC2)OCCO3)cc1`, the inhibition was -11.2%.
Next, `Cc1ccc(S(=O)(=O)Nc2ccccc2F)cc1C(=O)NCCCN1CCCC1=O`: -4.79%; `CCOC(=O)c1c(S(=O)(=O)Nc2ccc(C)c(F)c2)c(C)n(C)c1C`: -0.18%; `CC1(C)CC(=O)C(C2=NC3(CCCCCC3)Cc3ccccc32)=C(O)C1`: -2.29%.
In the case of `CS(=O)(=O)N1CCC(C(=O)Nc2cc(Cl)ccc2Cl)CC1`, the inhibition was -6.65%.
Next, `CC(C)c1cc(C(=O)N2CCN(C(c3ccccc3)c3ccccc3)CC2)no1`: 21.3%.
Next, `NC(=O)[C@@H]1CC2(CC(c3cccc(NC(=O)CC(c4ccccc4)c4ccccc4)c3)=NO2)CN1C(=O)[C@@H]1CCC(=O)N1` (stereo not given in full): 14.1%.
In the case of `CCc1nnc(NC(=O)C2Cc3ccccc3CN2S(=O)(=O)CC)s1` (stereo not given), the inhibition is 5.84%.
Next, `CC(OC(=O)c1ccc2c(=O)n3c(nc2c1)CCCCC3)C(=O)Nc1ncc(Cl)cc1Cl` (stereo not given): 29.8%; `O=C(Nc1ccc(F)cc1)c1ccc2c(=O)n3c(nc2c1)CCCCC3`: 21.9%.
`CC(OC(=O)c1ccc2c(=O)n3c(nc2c1)CCCCC3)C(=O)Nc1ccc(F)cc1Cl` (stereo not given): the inhibition was 2.57%.
Next, `CCOc1ccc(CCNC(=O)c2ccc3c(=O)n4c(nc3c2)CCCCC4)cc1`: 51%.
In the case of `O=C(NNC(=O)c1ccc2c(=O)n3c(nc2c1)CCC3)c1ccc(F)cc1` it was -18.9%.
As for `CCOc1ccc(NC(=O)c2ccc3c(=O)n4c(nc3c2)CCCCC4)cc1`, the inhibition was found to be 20.7%.
In the case of `CNS(=O)(=O)c1cccc(C(=O)OCC(=O)N2c3ccccc3CC2C)c1` (stereo not given) it was -1.88%; in that of `Fc1ccc(-c2n[nH]c(=S)c3ccccc23)cc1`, 15.8%; in that of `CCOc1ccc(NC(=O)Nc2ccc3c(c2)CCC3)cc1`, -9.82%.
Next, `Cc1cc(F)ccc1Oc1cc(NN2CCCCC2)c([N+](=O)[O-])cc1[N+](=O)[O-]`: 8.26%; `CC(Oc1ccc(S(=O)(=O)N2CCCC2)cc1[N+](=O)[O-])C(=O)NC1(C#N)CCCCC1` (stereo not given): 9.55%; `COc1cccc(CNC(=O)C2CCN(c3cnccn3)CC2)c1`: -3.9%.
In the case of `O=C1NC(=O)N(CCc2ccc(F)cc2)C(=O)/C1=C/c1ccco1` it was 22.4%.
For `O=C1NC(=O)N(CCc2ccc(F)cc2)C(=O)/C1=C/c1cccs1`, the inhibition worked out at 2.97%.
Next, `O=C(c1ccccc1NS(=O)(=O)c1cccs1)N1CCOCC1`: 6.22%; `Cc1cc(OCC(=O)Nc2ncn[nH]2)ccc1Cl`: 30.6%.
Next, `CCCCn1nnc(NC(=O)COc2cc(C)ccc2C(C)C)n1`: 64%; `Cc1cccc(OCC(=O)Nc2nonc2NC(=O)COc2cccc(C)c2)c1`: 48%.
`CCCn1nnc(NC(=O)COc2ccccc2Cl)n1`: the inhibition was 67.3%.
Next, `Cc1cccc(N2CC(C(=O)Nc3ccc4c(c3)OCCO4)CC2=O)c1C` (stereo not given): -5.78%.
In the case of `CCc1cc2c(=O)c(-c3nc(C)cs3)coc2cc1O` it was 13.5%; in that of `COCCNC(=O)C1CCC(=O)N1S(=O)(=O)c1ccc(C)cc1` (stereo not given), 1.96%.
Next, `Cc1[nH]n(-c2ccccc2)c(=O)c1C=Nc1cccc2cccnc12`: 33.6%; `Cc1[nH]n(-c2ccccc2)c(=O)c1C=Nc1cccc(F)c1`: 5.36%; `O=C(Cc1ccccc1F)N1CCN(CC(=O)N2CCCC2)CC1`: 8.24%.
In the case of `CCOC(=O)CSc1nnc(CCc2nc3ccccc3[nH]2)n1C`, the inhibition was -4.77%.
In the case of `Cc1ccc(C(=O)c2coc3ccc(OCC(=O)O)cc23)cc1` it was -4.9%; in that of `COc1ccc2occ(C(=O)c3ccccc3)c2c1`, 3.51%.
Turning to `CNC(=S)NNC(=O)c1cn(C)nc1C`, the inhibition is -3%.
Next, `CCn1ccc(C(=O)NCCCN2CCCC2=O)n1`: 5.42%; `Cc1c([N+](=O)[O-])c([N+](=O)[O-])nn1CC(=O)N1CCOCC1`: 1.03%.
For `O=C(O)C1C2C=CC(CC2)C1C(=O)O` (stereo not given), the inhibition stood at 1.2%.
In the case of `O=C(C[C@@H]1C/C=C\CCCC(=O)OC[C@@H]2CCCN2C1=O)N[C@@H](CO)Cc1ccccc1` it was 0.26%; in that of `O=C(Nc1nnc(-c2ccco2)o1)c1ccc(S(=O)(=O)N2CCCC2)cc1`, 25.6%.
Next, `Cc1ccc2nsnc2c1NC(=O)c1ccc([N+](=O)[O-])o1`: 75.4%; `Cc1ccc(C)c(-c2nnc(NC(=O)CCS(=O)(=O)c3ccc(F)cc3)o2)c1`: 41.4%; `CS(=O)(=O)c1ccccc1-c1nnc(NC(=O)c2ccco2)o1`: 38.6%.
In the case of `Cc1ccc(O)c(NC(=O)c2ccco2)c1` it was 15.1%.
Regarding `CS(=O)(=O)c1ccc(-c2nnc(NC(=O)c3ccco3)o2)cc1`, the inhibition is 43.1%.
In the case of `Cc1ccc(NC(=O)c2ccco2)cc1C` it was 60.8%; in that of `CS(=O)(=O)c1ccccc1-c1nnc(NC(=O)c2ccc(S(=O)(=O)N3CCCC3)cc2)o1`, -2%; in that of `Cc1nc(-c2ccc(NC(=O)C(C)(C)C)cc2)c(-c2ccccc2)o1`, -0.61%.
In the case of `Nc1cccc(C(=O)OCC(=O)NC2CCCc3ccccc32)c1` (stereo not given) it was 6.1%; in that of `O=C1c2ccccc2C(=O)N1CCOc1cccc(Br)c1`, 53.6%.
Next, `CCCCCC(=O)N/N=C(\C)c1ccc(NC(=O)c2ccco2)cc1`: 10.3%; `CCNC(=O)C(=O)Nc1ccc(OC)c(Cl)c1`: -0.29%; `COc1ccc(Cc2nc3ccc(C(=O)N4C[C@@H](C)O[C@@H](C)C4)cc3o2)cc1OC`: 17.8%.
For `c1ccc(-c2nn3c(C4CCCCC4)nnc3s2)nc1`, the inhibition was 9%.
In the case of `Cc1nc(N2CCN(Cc3ccccc3)CC2)nc2c1C(=O)CC(c1ccco1)C2` (stereo not given) it was 3.19%.
